Source: PubChem BioAssay (several laboratories)
Peg3 prom inh-1 = Peg3 promoter-driven luciferase inhibitors, primary screen, cell-based, HeLa, luciferase luminescence. hit rate 1.7% among 360,000. inhibition, % at 20 µM. AID 588405, 2011. HeLa PEG-Prom luciferase reporter, overnight;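 active means inhibition of at least 50% at 20 µM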
TWEAK-Fn14 inh = inhibitors of TWEAK-Fn14 signaling, primary screen, luciferase reporter cells, uHTS; AID 1159606, 2016; hit rate 2% among 360,000; TWEAK-stimulated Fn14 reporter cells, luciferase luminescence, 8 h; inhibition, % at 10 µM; in the data active means inhibition above about 50%
HIF-2a block = HIF-2a reporter inhibitors, primary screen, luminescence, 786-0 RCC cells. 786-0 RCC cells HIF-2a reporter, luciferase luminescence, overnight. inhibition, % at 18.8 µM. hit rate 0.72% among 360,000. AID 624352, 2012;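 active means inhibition of the luminescence signal of 40% or more relative to plate controls, in a single-dose primary screen at 18.75 µM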
TROY NFkB inh = inhibitors of TROY-driven NF-kB signaling, primary screen, Q293 LMP1-TROYcd cells, NF-kB luciferase, uHTS | Q293 LMP1-TROYcd NF-kB luciferase reporter, 4 h | inhibition, % at 10 µM | hit rate 0.98% among 360,000 | AID 1347056, 2019;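 active means compounds whose plate-normalised and pattern-corrected inhibition of the luciferase reporter signal at the single screening dose is 50% or more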
LMP1 NFkB inh = EBV LMP1-driven NF-kappaB luciferase reporter inhibitors, primary screen, cell-based, luminescence, single point; LMP1-induced NF-kappaB luciferase reporter cells; inhibition, % at 12.5 µM; hit rate 0.69% among 350,000; in the data active means inhibition above about 41%;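 further: 0% = neutral control wells and 100% = reference inhibitor control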
TRPM1 prom inh = inhibitors of MITF-dependent TRPM1 promoter reporter, primary screen, cell-based, SK-MEL-5, single point, luciferase. SK-MEL-5 TRPM1 promoter luciferase, 24 h. inhibition, % at 12.5 µM. hit rate 0.83% among 330,000;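 active means mean inhibition across replicates of 60% or more, whatever share of single replicates reaches that level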
Peg3 prom inh-2 = Peg3 promoter reporter inhibitors, retest, confirmation, cell-based, HeLa, luciferase reporter, single concentration. shares compounds with Peg3 prom inh-1. inhibition, % at 20 µM. HeLa PEG-Prom luciferase reporter, luminescence, overnight. hit rate 84% among 1,300;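 active means at 20 µM dose, 40% or more inhibition averaged across four replicates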
Mdm2 MdmX conf = retested Mdm2-MdmX interaction blockers, confirmation, cell-based, luminescence, single concentration, set 2; hit rate 99% among 740; inhibition, % at 8 µM; SaOS-2 split-luciferase Mdm2/MdmX complementation; shares compounds with HIF-2a block;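 active means mean inhibition of the luminescence signal across two replicates at or above 26 percent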
Target sequence (O15151 whole entry, looked up): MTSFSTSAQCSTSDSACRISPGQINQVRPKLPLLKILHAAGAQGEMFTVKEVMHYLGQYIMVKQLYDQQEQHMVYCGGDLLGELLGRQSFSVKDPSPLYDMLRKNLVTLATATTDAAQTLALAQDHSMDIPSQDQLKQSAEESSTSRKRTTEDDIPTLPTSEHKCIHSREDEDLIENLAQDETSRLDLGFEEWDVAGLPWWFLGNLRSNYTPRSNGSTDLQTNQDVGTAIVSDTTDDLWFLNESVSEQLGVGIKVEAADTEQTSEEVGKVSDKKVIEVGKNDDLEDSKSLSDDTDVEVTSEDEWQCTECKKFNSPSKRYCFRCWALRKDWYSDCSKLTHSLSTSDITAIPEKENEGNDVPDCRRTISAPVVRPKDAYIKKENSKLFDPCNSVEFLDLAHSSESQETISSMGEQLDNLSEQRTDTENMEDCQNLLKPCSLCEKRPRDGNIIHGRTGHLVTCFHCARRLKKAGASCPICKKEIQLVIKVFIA
Target sequence (Q00987 whole entry, looked up): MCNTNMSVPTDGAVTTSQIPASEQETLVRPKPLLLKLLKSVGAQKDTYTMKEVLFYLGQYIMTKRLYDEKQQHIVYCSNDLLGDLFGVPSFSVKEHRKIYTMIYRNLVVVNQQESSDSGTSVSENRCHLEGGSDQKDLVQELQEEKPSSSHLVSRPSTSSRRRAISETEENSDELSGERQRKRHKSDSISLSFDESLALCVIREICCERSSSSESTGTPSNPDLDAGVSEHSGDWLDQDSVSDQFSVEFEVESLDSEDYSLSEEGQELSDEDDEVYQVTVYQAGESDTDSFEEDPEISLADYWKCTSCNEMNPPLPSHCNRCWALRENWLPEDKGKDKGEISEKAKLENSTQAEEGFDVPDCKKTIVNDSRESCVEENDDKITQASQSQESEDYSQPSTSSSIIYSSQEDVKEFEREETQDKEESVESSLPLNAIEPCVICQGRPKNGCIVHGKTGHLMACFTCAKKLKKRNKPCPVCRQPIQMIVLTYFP
HIF-2a conf = HIF-2a reporter inhibitor retest, confirmation, luminescence, 786-0 RCC cells. shares compounds with HIF-2a block. inhibition, % at 18.8 µM. hit rate 56% among 1,800. HIF-2a luciferase reporter luminescence, overnight;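 active means mean inhibition across four replicates of at least 40 percent at the single tested concentration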
HIF-1a cs = HIF-1a luciferase reporter signal reduction – MiaPaCa-2 cells, single concentration, counter-screen for HIF-2a inhibitor project, confirmation; MiaPaCa-2 HIF-1a luciferase reporter, desferoxamine, overnight; hit rate 72% among 1,800; AID 651589, 2012; shares compounds with HIF-2a block; inhibition, % at 18.8 µM;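 active means mean inhibition of the reporter signal across four replicates at the single tested dose of 50% or more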
The depositor's hits bear a star; nt = not tested or not shown. An excerpt weighted towards active compounds, which were near 4% of everything screened.

SMILES	Peg3 prom inh-1	TWEAK-Fn14 inh	HIF-2a block	TROY NFkB inh	LMP1 NFkB inh	TRPM1 prom inh	Peg3 prom inh-2	Mdm2 MdmX conf	HIF-2a conf	HIF-1a cs
COc1cccc(NC(=O)c2nc(S(C)(=O)=O)ncc2Cl)c1	108*	74*	68*	53*	-5	57	98*	101*	65*	11
Cc1cccc(C)c1NS(=O)(=O)c1ccc(NC(=O)c2ccc(Cl)c([N+](=O)[O-])c2)cc1	106*	87*	91*	68*	12	-6	98*	102*	25	108*
CCCCCCCNC(=O)C1(CC2CC(c3cccc(Br)c3)=NO2)CCNCC1 (stereo not drawn)	99*	-81	-74	-48	-33	99*	99*	103*	nt	nt
O=C(c1ccccc1)c1c[nH]cc1-c1ccccc1	-6	13	7	-2	-2	-21	nt	nt	nt	nt
COCc1c(C#N)c(NCCc2ccc(F)cc2)nc(C)c1[N+](=O)[O-]	19	1	5	-7	-3	9	nt	nt	nt	nt
Cc1nc(Sc2nnnn2C)c2c3c(sc2n1)CCC3	55*	78*	55*	23	48*	87*	29	nt	28	-9
CCCS(=O)(=O)c1cnc(C2COc3ccccc3O2)nc1N (stereo not drawn)	88*	102*	81*	81*	71*	72*	77*	nt	89*	90*
COc1cccc2nc3c(C(=O)NCCN(C)C)cccc3cc12	99*	-74	43*	-93	0	77*	97*	nt	31	105*
COc1cc(SC)ccc1C(=O)Nc1nc2ccccc2[nH]1	109*	100*	96*	84*	96*	97*	96*	nt	99*	107*
N=c1ncn(C2OC(CO)C(O)C2O)c2nc(Br)[nH]c12 (stereo not drawn)	-1	-4	9	0	3	nt	nt	nt	nt	nt
CC(=O)NCCOc1cccc2ccccc12	-5	31	3	-19	-1	17	nt	nt	nt	nt
Cc1ccc(-c2ccnc3c(Cl)c(C)nn23)cc1	3	-4	-23	-17	-8	14	nt	nt	nt	nt
COc1cc(OC)c2c(-c3cccc(-c4cccc(C)c4)c3)cc(=O)oc2c1	6	14	2	17	3	27	nt	nt	nt	nt
C/C(=N\Nc1ccc2nncn2n1)c1ccccn1	60*	-19	-6	-10	nt	nt	60*	83*	nt	nt
O=[N+]([O-])c1ccc(-c2nc(C(Cl)Cl)c3ccccc3n2)cc1	64*	-36	-29	34	20	66*	34	102*	nt	nt
COCCn1c(C)cc(C2=NNC(=NC3CC3)SC2)c1C	104*	102*	93*	86*	84*	102*	95*	101*	99*	105*
COC(=O)c1nn(-c2ccc3c(c2)CCN3C(C)=O)cc1O	90*	103*	78*	76*	55*	72*	84*	nt	-131	46
CC(C)CN(C(=O)COC(=O)CCSc1ccc(Cl)cc1)c1c(N)n(Cc2ccccc2)c(=O)[nH]c1=O	34	-12	6	-2	0	nt	nt	nt	nt	nt
O=C1c2ccccc2S(=O)(=O)N1Cc1nc2ccccc2s1	93*	103*	67*	79*	76*	70*	58*	nt	76*	75*
O=C(Nc1ccc(S(=O)(=O)NC2=NCCCCC2)cc1)c1ccc([N+](=O)[O-])s1	69*	-2	60*	12	3	89*	77*	nt	21	106*
COc1ccc(CCN(C(=S)Nc2ccccc2)C2CC(=O)N(c3ccccc3)C2=O)cc1 (stereo not drawn)	0	9	-4	2	0	-6	nt	nt	nt	nt
COC(=O)c1cn(NC(=O)c2cc([N+](=O)[O-])ccc2F)c(=O)c2ccccc12	58*	68*	4	9	86*	-6	66*	95*	nt	nt
CCCc1nc2oc3c(NCCCN(C)C)ncnc3c2c2c1CCCC2	92*	-49	17	-31	-35	78*	93*	101*	nt	nt
CC1CC(C)CN(C(=O)c2cc3cc(Br)cc(Br)c3o2)C1 (stereo not drawn)	-190	-29	-308	3	-13	-74	nt	nt	nt	nt
O=C(CCCN1C(=O)/C(=C/c2cccs2)SC1=S)NNC(=O)c1ccncc1	-4	5	12	-25	14	0	nt	nt	nt	nt
SMILES	Peg3 prom inh-1	TWEAK-Fn14 inh	HIF-2a block	TROY NFkB inh	LMP1 NFkB inh	TRPM1 prom inh	Peg3 prom inh-2	Mdm2 MdmX conf	HIF-2a conf	HIF-1a cs
COc1cccc(CN2C(=O)C(C)N(C(=O)c3ccccc3)c3ccccc32)c1 (stereo not drawn)	22	46	26	25	13	12	nt	nt	nt	nt
CC(CC(=O)N1CCN(S(=O)(=O)c2ccc(Cl)cc2)CC1)n1cncn1 (stereo not drawn)	-2	2	5	-3	-4	-7	nt	nt	nt	nt
CC(=O)Nc1ccc(NC(=O)c2nc(S(=O)(=O)Cc3cccc(C)c3)ncc2Cl)cc1	102*	70*	-23	75*	7	49	96*	103*	nt	nt
CN1CCN(C(=O)C[C@@H]2C[C@H]3c4cc(NC(=O)c5cccnc5)ccc4O[C@H]3[C@H](CO)O2)CC1	-2	11	10	-5	-8	nt	nt	nt	nt	nt
CCCCn1c(=N)n(CC(=O)c2ccco2)c2ccccc21	-4	-12	8	-1	-10	12	nt	nt	nt	nt
Cc1ccc(NC(=O)C(=O)NCc2ccc(/C=C(/C#N)C(=O)NCc3cccnc3)o2)cc1	12	7	-3	6	11	-1	nt	nt	nt	nt
COc1cccc(-c2sc3ccccc3c2-c2ccc(OCCN(C)C)cc2)c1	94*	-9	79*	23	89*	18	99*	nt	19	107*
Cc1nn(C)c(C)c1NC(=O)CSc1nc(-c2ccccc2F)nc2c1cnn2-c1ccccc1	7	0	-2	11	-6	1	nt	nt	nt	nt
Nc1ccc(-c2nc3ccccc3o2)cc1	-306	18	-130	-42	-2	0	nt	nt	nt	nt
O=C1CSC(=S)N1Cc1cccnc1	96*	47	47*	6	23	22	50*	101*	nt	nt
